PubChem BioAssay (NCATS)
Records with an inconclusive call do not appear. Unmarked numbers belong to inactive results. The source made the active and inactive calls.
% is scaled to controls: 0 for no effect and ±100 for the full control effect.

What follows are compounds tested against Retinoic acid receptor RXR-alpha (Homo sapiens) (UniProt P19793) (assay: qHTS assay for small molecule antagonists of retinoid X receptor alpha signaling (AID 588546; active = well fitted inhibition curve with a large enough effect in the signal ratio, with a control signal flat, not every such curve was filed as active; the % refers to the signal ratio; also: potency is read from the fitted curve at half-maximal effect;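 as to max response: cells stimulated with 9-cis-retinoic acid as agonist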)). Conditions: HEK293T RXRa-UAS-bla, beta-lactamase ratio, antagonist mode.
Sequence of Retinoic acid receptor RXR-alpha (Homo sapiens) (P19793 whole entry, looked up): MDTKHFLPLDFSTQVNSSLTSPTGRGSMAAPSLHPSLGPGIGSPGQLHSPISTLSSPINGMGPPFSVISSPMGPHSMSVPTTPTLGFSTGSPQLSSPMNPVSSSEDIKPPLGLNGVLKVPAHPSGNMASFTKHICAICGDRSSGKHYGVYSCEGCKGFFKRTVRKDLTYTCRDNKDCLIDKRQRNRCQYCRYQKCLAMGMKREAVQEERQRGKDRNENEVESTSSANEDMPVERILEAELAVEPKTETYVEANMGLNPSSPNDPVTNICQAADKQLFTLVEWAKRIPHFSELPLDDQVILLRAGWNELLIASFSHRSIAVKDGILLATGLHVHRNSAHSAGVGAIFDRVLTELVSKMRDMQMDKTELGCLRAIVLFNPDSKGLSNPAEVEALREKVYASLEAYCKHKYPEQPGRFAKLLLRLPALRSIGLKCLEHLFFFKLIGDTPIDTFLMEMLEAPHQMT
Outline: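 Beta-lactamase reporter inhibition, read as CCF4 fluorescence ratio (ex 405, em 460/530 nm) after 2 h at RT. HEK293T UAS-bla cells, 2500/well, were stimulated with 9-cis-RA at 500 or 100 nM final alongside test compound for 18 h at 37 C.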
`Fc1ccc(Oc2ccnc3cc(Cl)cc(Cl)c23)cc1` was tested, and the Potency was 39.8 µM (active). `COC(=O)N(OC)c1ccccc1COc1ccn(-c2ccc(Cl)cc2)n1` was tested, and the Potency was 3.16 µM (active). In the case of `CCCCCCCCCCCCN(C)C`, the max response is reported as -14.3%. `CCOP(=S)(OCC)SCn1nnc2ccccc2c1=O` was tested, and the Potency was 39.8 µM (active). In the case of `CCC[CH2][Sn]([Cl])([Cl])[CH2]CCC`, the Potency is reported as 3.98 µM (active). `CC(C)N(C(=O)SCC(Cl)=C(Cl)Cl)C(C)C` was tested, and the max response was 10.8%. `CCC(C)c1cc([N+](=O)[O-])cc([N+](=O)[O-])c1O` (centres undefined) was tested, and the max response was 15.9%. `O=P(Oc1ccccc1)(Oc1ccccc1)Oc1ccccc1` gave a max response of -15.3%.

Each compound was assayed against Thyroid hormone receptor beta (Homo sapiens) (UniProt P10828) (assay: qHTS assay for small molecule antagonists of thyroid hormone receptor beta signaling (AID 588547; active = well fitted inhibition curve with a large enough effect in the signal ratio, with a control signal flat, not every such curve was filed as active; the % refers to the signal ratio;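 also: cells stimulated with 0.4 nM T3 agonist during compound exposure; series mostly up to about 77 µM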)). Conditions: TR-UAS-bla HEK293, beta-lactamase ratio, antagonist mode, 18 h.
Sequence of Thyroid hormone receptor beta (Homo sapiens) (P10828 whole entry, looked up): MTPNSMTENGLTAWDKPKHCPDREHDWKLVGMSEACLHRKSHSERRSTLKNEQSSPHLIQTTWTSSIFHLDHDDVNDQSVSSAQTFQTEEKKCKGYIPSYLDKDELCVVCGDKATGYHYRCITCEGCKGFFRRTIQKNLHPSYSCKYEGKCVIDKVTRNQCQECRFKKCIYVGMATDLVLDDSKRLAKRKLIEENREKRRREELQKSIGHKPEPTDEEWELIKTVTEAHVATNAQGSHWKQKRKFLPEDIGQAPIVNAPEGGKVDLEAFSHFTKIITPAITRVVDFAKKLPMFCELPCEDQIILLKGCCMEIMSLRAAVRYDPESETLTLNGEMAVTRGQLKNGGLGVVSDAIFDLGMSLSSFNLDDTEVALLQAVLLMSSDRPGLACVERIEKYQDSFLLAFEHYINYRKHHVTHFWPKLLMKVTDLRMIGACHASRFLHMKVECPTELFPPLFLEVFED
Outline: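 TR-UAS-bla GripTite HEK293 cells in 2% charcoal/dextran FBS medium; compounds 0.59 nM to 92 uM with T3 at 0.4nM final, 18 h at 37 C. Beta-lactamase read by CCF4 fluorescence (460/530 nm); Hill fits gave IC50 and efficacy.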
`CC[C@H]1CCCC(O[C@H]2CC[C@H](N(C)C)[C@@H](C)O2)[C@@H](C)C(=O)C2=C[C@@H]3[C@@H](C=C[C@@H]4C[C@@H](O[C@@H]5O[C@@H](C)[C@H](OC)[C@@H](OC)[C@H]5OC)C[C@@H]34)[C@@H]2CC(=O)O1` (some centres undefined) gave an activity change % (negative = inhibition) of -5.92%. For `CCOP(=S)(OCC)SCn1nnc2ccccc2c1=O`, the activity change % (negative = inhibition) was -2.51%. With `CSC1=N[C@@](C)(c2ccccc2)C(=O)N1Nc1ccccc1` the activity change % (negative = inhibition) was -28.6%. `CC(c1ccc(O)cc1)(c1ccc(O)cc1)c1ccc(O)cc1` gave an activity change % (negative = inhibition) of -15%. Work on `CCC(C)c1cc([N+](=O)[O-])cc([N+](=O)[O-])c1O` (centres undefined) yielded an activity change % (negative = inhibition) of -14.7%. `O=P(Oc1ccccc1)(Oc1ccccc1)Oc1ccccc1` showed an activity change % (negative = inhibition) of -5.53%.
